PubChem BioAssay (NCI)
This is part of a sample that, as a whole, favours compounds with a hit. Of some 83,000 tested, about 20% had one in any assay.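 Note: values are percent growth. 100 is the growth of untreated cells, values between 100 and 0 indicate rising inhibition; between -100 and 0 indicates cell death.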 Activity calls are given as the source filed them. The calls were made as follows: active = growth percent below 10; inactive = the rest.

system: SF-295 CNS; test: NCI-60 one-dose screen, 48 h (100 = growth as untreated, 0 = no growth, -100 = all killed); conditions: 10 µM

SMILES | growth
COc1cc(-c2nc3cc(Cl)c(Cl)cc3[nH]2)ccc1OCc1nnc(-c2ccc(Br)cc2)o1 | -46.1% (active)
Cc1ccc(NC(=O)c2ccc(-n3c(=O)[nH]c4ccccc4c3=O)cc2)cc1 | 91.9% (inactive)
CC(=C(c1ccc(OCCN2CCCCC2)cc1)c1ccc(OCCN2CCCCC2)cc1)c1ccccc1 | -57.2% (active)
CCCCCc1ccc(S(=O)(=O)N(C(C)=O)c2cc(-c3csc(N(C)C(C)=O)n3)ccc2N2CCN(C)CC2)cc1 | -88.2% (active)
COc1cc2c3c(n(CCCNC(C)C)c(=O)c2cc1OC)-c1nc2c(cc1C3=O)OCO2 | 11.7% (inactive)

system: SF-539 CNS; test: as above; conditions: 10 µM

SMILES | growth
O=C(NO)c1ccc(Cn2ccc3c(Nc4ccccc4)ncnc32)cc1 | -80% (active)
N#Cc1ccc(-c2nn(-c3ccc(C(=O)O)cc3)cc2CNc2cccc(Br)c2)cc1 | 38.6% (inactive)
O=C(c1ccc(Cl)cc1)C1[C@H](c2ccccc2Br)[C@@H](c2ccccc2)NC12C(=O)Nc1ccccc12 (some centres not stated) | 13.5% (inactive)
CC1(C)CC[C@]2(C(=O)Nc3ccccc3)CC[C@]3(C)C(=CC[C@@H]4[C@@]5(C)CC[C@H](N)C(C)(C)[C@@H]5CC[C@]43C)[C@H]2C1 | 87.8% (inactive)
CC(=C(c1ccc(OCCCN(C)C)cc1)c1ccc(OCCCN(C)C)cc1)c1ccccc1 | -100% (active)
Cc1ccc(/C=C/C(=O)c2ccc(S(=O)(=O)NCCNc3nc(Nc4ccc(F)cc4)nc(N(C)C)n3)cc2)cc1 | 41.6% (inactive)
COc1ccc(C(=O)Nc2sc3c(c2C#N)CCC(=O)C3)cc1C(F)(F)F | -82.7% (active)
COc1ccc2nc(Cl)c(-c3cc(-c4ccccc4)nc(=S)[nH]3)cc2c1 | 63.5% (inactive)
Cc1ccc(-c2cc(C(=O)N=Nc3c(O)[nH]c4ccccc34)c3ccccc3n2)cc1 | -66.2% (active)
C#Cc1ccc(S(=O)(=O)Nc2cccc(-c3csc(NC(C)=O)n3)c2)cc1 | 90.3% (inactive)
CC(C)C1=C[C@@]23CC[C@@H]4[C@](C)(CCC[C@]4(C)C(=O)NCc4ccccc4)[C@H]2C[C@@H]1[C@H]1C(=O)CCC(=O)[C@H]13 | 72.2% (inactive)
COc1ccc(C(=O)NC(=S)N2CCN(c3ncnc4c3cnn4-c3ccccc3)CC2)cc1 | 32.3% (inactive)
C[C@H]1[C@H](C)CC[C@]2(COC(=O)CCC(=O)NCC#CCN3CCNCC3)CC[C@]3(C)C(=CC[C@@H]4[C@@]5(C)CCCNC(C)(C)[C@@H]5CC[C@]43C)[C@H]12 | 41.9% (inactive)
CC[C@@]1(O)C(=O)OCc2c1cc1n(c2=O)Cc2c-1nc1cc(F)c(C)c3c1c2[C@@H](N)CC3 | -74.9% (active)
Cc1cccc2cc(-c3cc(-c4ccccc4)nc(=S)[nH]3)c(Cl)nc12 | 82.1% (inactive)
Cc1ccc(CNC(=O)Cc2ccc3c(c2)CN(C2CCC(=O)NC2=O)C3=O)cc1 (configuration not stated) | 18.6% (inactive)
CONC[C@]1(C)C=C2C(=O)[C@](C)(O)C3(CC3)C(C)=C2[C@H]1O | -80.5% (active)
CC1(C)CC[C@]2(C(=O)N3CCOCC3)CC[C@]3(C)C(=CC[C@@H]4[C@@]5(C)CC[C@H](NCO)C(C)(C)[C@@H]5CC[C@]43C)[C@H]2C1 | -96.8% (active)
NS(=O)(=O)c1ccc(N=Nc2c(O)n(CC(=O)Nc3ccccc3Br)c3ccccc23)cc1 | 5.32% (active)

SMILES | growth
CNC(=O)c1cccc(N2CCc3c2ccc(NC(=O)Nc2ccc(N4CCN(C)CC4)c(C(F)(F)F)c2)c3F)c1 | -100% (active)
O=C(NCCCCC(c1ccc(F)cc1)c1ccc(F)cc1)NCCCc1cccnc1 | 0.987% (active)
CC(=O)Nc1ccc(-c2cn(-c3cccc(C(=O)Nc4ccc(Cl)c(C(F)(F)F)c4)c3)nn2)cn1 | -97.4% (active)
CCCS(=O)(=O)c1oc(-c2ccc(F)cc2)nc1S(=O)(=O)c1ccc(F)cc1 | -94.2% (active)
O=C(Cn1nc(-c2ccccc2)ccc1=O)NN1C(=O)c2ccccc2C1=O | 91.2% (inactive)
CC(=O)NCC1=C(C)C=C2C(=O)[C@](C)(O)C3(CC3)C(C)=C21 | -71.1% (active)
CCN1CCN(Cc2ccc(C(=O)Nc3cccc(-c4cn(-c5ccc6oc(=O)ccc6c5)nn4)c3)cc2C(F)(F)F)CC1 | -100% (active)
CCOP(=O)(OCC)O[C@H]1CCC(=O)[C@@H]2[C@H]1[C@H]1C[C@@H]3[C@@]4(C)CCCC(C)(C(=O)OC)[C@@H]4CC[C@@]23C=C1C(C)C (some centres not stated) | 71.7% (inactive)
O=C1Nc2ccc(F)cc2/C1=C/c1cccc(OCc2ccccn2)c1 | 35.5% (inactive)
CC1=N/C(=C\c2ccc(N(C)C)cc2)C(=O)N1CCc1ccc(S(N)(=O)=O)cc1 | 98% (inactive)
O=C(Nc1ccc(I)cc1F)c1cc(-c2ccc(F)cc2F)ccc1O | 0.0441% (active)
C/C(=N\NC(N)=S)c1ccc(Nc2nc(SC(C)C)nc(-c3ccccc3)c2C#N)cc1 | 30.7% (inactive)
COc1ccc2c(c1)N=C(C(=O)O)/C2=C/c1sc(Nc2ccc(O)cc2)nc1O | 52.1% (inactive)
COc1cc(-c2nc3cc(Cl)c(Cl)cc3[nH]2)ccc1OCc1nnc(-c2ccc(Br)cc2)o1 | -92.4% (active)
Cc1ccc(NC(=O)c2ccc(-n3c(=O)[nH]c4ccccc4c3=O)cc2)cc1 | 38% (inactive)
CC(=C(c1ccc(OCCN2CCCCC2)cc1)c1ccc(OCCN2CCCCC2)cc1)c1ccccc1 | -93.3% (active)
CCCCCc1ccc(S(=O)(=O)N(C(C)=O)c2cc(-c3csc(N(C)C(C)=O)n3)ccc2N2CCN(C)CC2)cc1 | -95.7% (active)
COc1cc2c3c(n(CCCNC(C)C)c(=O)c2cc1OC)-c1nc2c(cc1C3=O)OCO2 | -6.71% (active)
